Potency data for seven molecules are collected here from PubChem BioAssay (Tox21).

A short description of test [1]: A CellTox Green Cytotoxicity Assay to monitor cytotoxicity in HEK293 cells - 32 hour (AID 1224881). Further: nearly all actives have a fitted effect of over 40% in size. Further: potency means the concentration at half of the fitted maximal effect. In short, it runs like this: (§1)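 Fluorescence from a DNA-binding dye excluded by viable cells was measured repeatedly in the same HEK293 wells (600 cells/well) during continuous compound exposure at 37 C. Each assay gives one read point: 0, 8, 16, 24, 32 or 40 h.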
Test [2] in a line: A CellTox Green Cytotoxicity Assay to monitor cytotoxicity in HepG2 cells - 0 hour (AID 1224882). Further: nearly all actives have a fitted effect of over 35% in size. An outline of the steps: (§2)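 Real-time cytotoxicity: fluorescence of a cell-impermeant cyanine dye binding DNA of dead HepG2 cells, measured repeatedly (0–40 h) during compound exposure at 37 C. Cells seeded 600/well with reagent, dosed after 5 h.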
Test [3] is described as follows: A CellTox Green Cytotoxicity Assay to monitor cytotoxicity in HEK293 cells - 8 hour (AID 1224884). Further: nearly all actives have a fitted effect of over 35% in size. An outline of the steps:
as §1

A short description of test [4]: qHTS RealTime-Glo MT Cell Viability Assay in HepG2 cells - 16 hour (AID 1224885). Further: nearly all actives have a fitted effect of over 50% in size. In short, it runs like this: (§3)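 Viability was tracked continuously by NanoLuc luminescence from prosubstrate reduced by living HepG2 cells, at successive time points over 40 h of compound exposure. Cells with reagent were preincubated 5 h at 37 °C before compound addition.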
Test [5] in a line: qHTS RealTime-Glo MT Cell Viability Assay in HEK293 cells - 8 hour (AID 1224887). Further: top concentration of the series differs between compounds; nearly all actives have a fitted effect of over 50% in size. An outline of the steps: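 Luminescence, which tracks viable cell number through reduction of the prosubstrate to a NanoLuc substrate, was read over continuous 37 C culture. Cells (600/well) were premixed with reagent and rested 5 h before 23 nL of compound in DMSO was pinned.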
Test [6] can be described thus: A CellTox Green Cytotoxicity Assay to monitor cytotoxicity in HEK293 cells - 16 hour (AID 1224888). Further: nearly all actives have a fitted effect of over 35% in size. In short, it runs like this:
as §1

The nature of test [7]: qHTS RealTime-Glo MT Cell Viability Assay in HepG2 cells - 0 hour (AID 1224889). Further: nearly all actives have a fitted effect of over 50% in size. An outline of the steps: as §3
Test [8] is described as follows: A CellTox Green Cytotoxicity Assay to monitor cytotoxicity in HepG2 cells - 8 hour (AID 1224890). Further: nearly all actives have a fitted effect of over 45% in size. An outline of the steps: as §2
Test [9] can be described thus: A CellTox Green Cytotoxicity Assay to monitor cytotoxicity in HepG2 cells - 32 hour (AID 1224883). Further: nearly all actives have a fitted effect of over 50% in size. An outline of the steps:
as §2

Test [10] is described as follows: qHTS RealTime-Glo MT Cell Viability Assay in HEK293 cells - 24 hour (AID 1224886). In short, it runs like this: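 Viability tracked continuously by luminescence as live cells reduce a prosubstrate for NanoLuc; HEK293 cells preincubated 5 h, compound-treated at 37 C, and read at 0, 8, 16, 24, 32 and 40 h.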

Results filed as inconclusive are left out. Activity calls are given as the source filed them. The call rests on the fitted dose curve; in most records, active means well fitted curve in the direction sought with a large enough effect in the repeat runs; inconclusive means weak or mixed curves; inactive means no such curve, though single readings can be large; an effect the other way counts as inactive or inconclusive.

Turning to `CN(C)CCCOc1nn(Cc2ccccc2)c2ccccc12`, the Potency result in test [1], in test [2], in test [3], in [4], in [5] and in test [6] was “inactive” each time. In addition, the Potency entry in [7] and in test [8] was “inactive” throughout.

Consider `CC(C)c1ccc2c(C(C)C)cc(C(C)C)c(S(=O)(=O)O)c2c1`, for which the Potency entry in test [2], in test [9], in test [3], in [4], in test [10] and in test [5] was “inactive” throughout. Besides, the Potency result in test [6], in [7] and in [8] was “inactive” each time.

Turning to `CC(Cc1cccc(C(F)(F)F)c1)NCCOC(=O)c1ccccc1` (stereo not drawn), the Potency in test [1] is 21.3 µM (active). The Potency entry in test [2], in test [3], in test [4], in test [6] and in test [7] was “inactive” throughout.

As for `CN(C)CCCNCCCN`, the Potency result in test [1], in test [2], in [3], in [4], in test [10] and in test [5] was “inactive” throughout. Also, the Potency entry in test [6], in test [7] and in [8] was “inactive” throughout.

For `c1ccc(OCc2ccc(CCCN3CCOCC3)cc2)cc1`, the Potency result in test [1], in [3], in test [6] and in test [7] was “inactive” throughout.

For `Cn1c(=O)c2c(ncn2CC(O)CO)n(C)c1=O` (stereo not drawn), the Potency result in test [1], in [2], in test [3], in [4], in [10] and in test [5] was “inactive” throughout. For the same molecule, the Potency entry in test [6], in test [7] and in [8] was “inactive” in each case.

Take `CC(C)(C)c1ccc(OCC2CO2)cc1` (stereo not drawn): the Potency entry in test [2], in test [9], in test [3], in test [4], in test [10] and in test [5] was “inactive” each time. The Potency result in [7] and in test [8] was “inactive” in each case.
